Design in all cases: scale not given: direction of the effect not stated beside the values
In assay [1] the target is Protein translocase subunit SecA (Escherichia coli (strain K12)) (UniProt P10408). The assay can be described thus: Assay to Identify E. coli SecA ATPase Inhibitors. The settings on record: 30 µM. In kind it is functional.
The target of assay [2] is T1, Ubiquitin-activating enzyme e1, putative (Leishmania donovani (strain BPK282A1)) (UniProt E9BSI1).
T1 sequence (whole entry): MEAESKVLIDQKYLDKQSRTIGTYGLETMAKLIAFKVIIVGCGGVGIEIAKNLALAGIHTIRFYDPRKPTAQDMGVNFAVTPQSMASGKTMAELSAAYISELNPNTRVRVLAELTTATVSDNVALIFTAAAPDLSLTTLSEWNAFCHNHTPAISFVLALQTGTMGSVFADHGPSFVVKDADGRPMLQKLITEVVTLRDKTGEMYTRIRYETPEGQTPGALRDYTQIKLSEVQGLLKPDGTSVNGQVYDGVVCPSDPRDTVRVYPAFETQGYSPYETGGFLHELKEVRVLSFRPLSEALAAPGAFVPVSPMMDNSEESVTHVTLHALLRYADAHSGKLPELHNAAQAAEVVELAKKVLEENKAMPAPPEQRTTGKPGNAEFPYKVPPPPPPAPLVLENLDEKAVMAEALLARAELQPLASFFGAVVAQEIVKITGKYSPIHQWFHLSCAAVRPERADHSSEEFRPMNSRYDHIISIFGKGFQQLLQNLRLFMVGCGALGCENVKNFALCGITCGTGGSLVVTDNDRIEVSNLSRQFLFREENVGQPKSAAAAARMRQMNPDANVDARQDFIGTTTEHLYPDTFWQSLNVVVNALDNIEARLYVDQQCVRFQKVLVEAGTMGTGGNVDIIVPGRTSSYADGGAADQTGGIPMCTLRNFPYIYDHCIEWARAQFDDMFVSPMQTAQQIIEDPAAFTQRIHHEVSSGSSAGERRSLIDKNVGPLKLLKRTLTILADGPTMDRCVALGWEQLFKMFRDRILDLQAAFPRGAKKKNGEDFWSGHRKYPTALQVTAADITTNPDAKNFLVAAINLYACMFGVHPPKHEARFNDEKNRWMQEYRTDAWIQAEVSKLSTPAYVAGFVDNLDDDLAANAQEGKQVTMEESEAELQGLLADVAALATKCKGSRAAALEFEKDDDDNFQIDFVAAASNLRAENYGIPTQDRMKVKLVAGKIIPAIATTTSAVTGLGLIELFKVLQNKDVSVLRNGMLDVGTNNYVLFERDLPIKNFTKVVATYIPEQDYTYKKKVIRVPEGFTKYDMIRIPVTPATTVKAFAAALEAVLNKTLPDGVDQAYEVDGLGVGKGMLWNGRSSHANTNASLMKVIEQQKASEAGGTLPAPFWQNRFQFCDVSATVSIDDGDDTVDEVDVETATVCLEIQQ
The experiment in a line: Leishmania donovani Ubiquitin Activating Enzyme (LdE1). It is filed as functional. The note with it: 30 µM.

Assay [3] concerns the target AMP-activated protein kinase, AMPK (Homo sapiens) (UniProt P54646+O43741+P54619+Q9UGJ0+Q9Y478+Q13131+Q9UGI9). The assay can be described thus: AMP-dependent Kinase enzyme assay. An in vitro enzyme assay that detects ADP turnover that is directly proportional to AMPK activity. This uses naive AMPK that is activated during the assay with MK-8722. It is filed as functional. The settings on record: 30 µM.

The target in assay [4] is Sialic acid-binding Ig-like lectin 9 (Homo sapiens) (UniProt Q9Y336). The assay can be described thus: Hs-Siglec9 ALPHAscreen SOP 20170721. The settings on record: 10 µM. Background: Bead proximity is the source of the signal in Alpha formats.
Chain of Sialic acid-binding Ig-like lectin 9 (Homo sapiens) (Q9Y336 whole entry): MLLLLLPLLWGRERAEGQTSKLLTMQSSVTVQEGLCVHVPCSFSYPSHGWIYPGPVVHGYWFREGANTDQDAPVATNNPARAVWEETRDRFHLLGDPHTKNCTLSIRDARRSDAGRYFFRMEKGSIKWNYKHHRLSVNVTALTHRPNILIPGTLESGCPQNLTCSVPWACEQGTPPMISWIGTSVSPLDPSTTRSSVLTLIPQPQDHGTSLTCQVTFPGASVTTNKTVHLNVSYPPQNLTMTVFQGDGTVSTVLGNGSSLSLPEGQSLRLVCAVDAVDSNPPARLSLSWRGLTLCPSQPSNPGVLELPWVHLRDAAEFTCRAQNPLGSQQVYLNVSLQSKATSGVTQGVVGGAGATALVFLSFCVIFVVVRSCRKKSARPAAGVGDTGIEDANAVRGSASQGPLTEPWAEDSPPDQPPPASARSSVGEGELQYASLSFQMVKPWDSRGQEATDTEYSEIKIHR
For assay [5], the system named is Trypanosoma cruzi. The assay can be described thus: Trypanosoma cruzi phosphomannomutase and mannose-1-phosphate guanylyltransferase assay. It is filed as functional. The note with it: 10 µM.
In assay [6] the target is T2, Arginase-2, mitochondrial (Homo sapiens) (UniProt P78540).
T2 sequence (whole entry): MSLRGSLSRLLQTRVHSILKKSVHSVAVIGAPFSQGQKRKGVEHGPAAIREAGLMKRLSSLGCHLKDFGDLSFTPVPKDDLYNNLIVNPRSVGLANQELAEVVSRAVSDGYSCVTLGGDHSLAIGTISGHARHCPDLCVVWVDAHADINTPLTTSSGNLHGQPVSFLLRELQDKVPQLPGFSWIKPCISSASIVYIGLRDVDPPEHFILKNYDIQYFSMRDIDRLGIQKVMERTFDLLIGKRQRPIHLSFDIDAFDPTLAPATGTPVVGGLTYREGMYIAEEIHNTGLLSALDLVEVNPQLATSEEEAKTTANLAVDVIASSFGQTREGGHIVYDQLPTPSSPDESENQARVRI
The experiment in a line: in vitro enzyme assay to detect the production of urea directly proportional to the activity of Arginase II. Note: in the data most compounds retested in dose-response had high values. The note with it: 33.3 µM. In kind it is functional.

Assay [7] deals with T3, Proteasome subunit beta (Trypanosoma cruzi) (UniProt O96673).
T3 sequence (whole entry): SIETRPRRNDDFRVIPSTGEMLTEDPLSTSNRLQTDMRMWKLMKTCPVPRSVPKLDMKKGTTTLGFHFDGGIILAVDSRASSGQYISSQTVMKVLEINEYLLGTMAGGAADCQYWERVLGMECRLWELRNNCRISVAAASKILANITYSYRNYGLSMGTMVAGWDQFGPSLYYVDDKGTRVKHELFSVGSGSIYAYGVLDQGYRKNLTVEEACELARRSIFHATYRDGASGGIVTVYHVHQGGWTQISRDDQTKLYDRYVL
The assay can be described thus: Trypanosoma cruzi proteasome chymotrypsin-like activity (TcProtChymo) assay. Note: in the data most compounds retested in dose-response had high values. In kind it is functional. The note with it: 9.37 µM.

The species entered for assay [8] is Homo sapiens. The experiment in a line: To identify inhibition of the IFN signalling (Jak-Stat) pathway via expression of an eGFP reporter gene under the control of an IFN-stimulated response element (ISRE) containing MxA promoter. The note with it: 30 µM. In kind it is functional. A general note: In a reporter assay the amount or activity of a reporter protein is the signal.

Assay [9] deals with T4, Tyrosyl-tRNA synthetase, putative (Trypanosoma cruzi (strain CL Brener)) (UniProt Q4DSP6).
T4 sequence (whole entry): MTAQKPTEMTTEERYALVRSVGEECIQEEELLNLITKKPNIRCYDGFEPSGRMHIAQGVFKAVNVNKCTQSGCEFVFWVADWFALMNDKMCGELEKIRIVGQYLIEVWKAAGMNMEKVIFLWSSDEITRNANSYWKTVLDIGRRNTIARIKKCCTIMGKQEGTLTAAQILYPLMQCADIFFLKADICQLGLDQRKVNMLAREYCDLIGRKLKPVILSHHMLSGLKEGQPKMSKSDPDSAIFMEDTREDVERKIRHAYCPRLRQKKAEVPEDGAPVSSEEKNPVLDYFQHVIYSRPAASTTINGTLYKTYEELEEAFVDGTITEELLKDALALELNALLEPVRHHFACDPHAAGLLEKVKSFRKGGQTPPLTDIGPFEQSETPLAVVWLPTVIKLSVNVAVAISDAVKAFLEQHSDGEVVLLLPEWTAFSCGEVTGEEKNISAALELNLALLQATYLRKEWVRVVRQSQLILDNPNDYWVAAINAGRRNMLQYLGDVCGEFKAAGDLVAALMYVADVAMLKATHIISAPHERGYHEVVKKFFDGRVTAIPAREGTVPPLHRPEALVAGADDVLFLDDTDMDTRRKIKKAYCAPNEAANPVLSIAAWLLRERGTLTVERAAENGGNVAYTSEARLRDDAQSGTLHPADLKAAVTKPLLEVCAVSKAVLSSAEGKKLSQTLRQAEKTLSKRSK
The assay can be described thus: Trypanosoma cruzi tyrosyl tRNA synthetase (TcYRS) _High Tyrosine SOP. Note: in the data most compounds retested in dose-response had high values. In kind it is functional. The note with it: 30 µM.

Assay [10] concerns the target T4, Tyrosyl-tRNA synthetase, putative (Trypanosoma cruzi (strain CL Brener)). The experiment in a line: Trypanosoma cruzi tyrosyl tRNA synthetase (TcYRS) SOP. The note with it: 30 µM. It is filed as functional.
The target in assay [11] is Chromo domain-containing protein 1 (Saccharomyces cerevisiae (strain ATCC 204508 / S288c) (Baker's yeast)) (UniProt P32657). The assay can be described thus: ScCHD-1 Enzyme Inhibition Assay. Note: in the data most compounds retested in dose-response had high values. In kind it is functional. The settings on record: 30 µM.
Chain of Chromo domain-containing protein 1 (Saccharomyces cerevisiae (strain ATCC 204508 / S288c) (Baker's yeast)) (P32657 whole entry, the tested form may be a part): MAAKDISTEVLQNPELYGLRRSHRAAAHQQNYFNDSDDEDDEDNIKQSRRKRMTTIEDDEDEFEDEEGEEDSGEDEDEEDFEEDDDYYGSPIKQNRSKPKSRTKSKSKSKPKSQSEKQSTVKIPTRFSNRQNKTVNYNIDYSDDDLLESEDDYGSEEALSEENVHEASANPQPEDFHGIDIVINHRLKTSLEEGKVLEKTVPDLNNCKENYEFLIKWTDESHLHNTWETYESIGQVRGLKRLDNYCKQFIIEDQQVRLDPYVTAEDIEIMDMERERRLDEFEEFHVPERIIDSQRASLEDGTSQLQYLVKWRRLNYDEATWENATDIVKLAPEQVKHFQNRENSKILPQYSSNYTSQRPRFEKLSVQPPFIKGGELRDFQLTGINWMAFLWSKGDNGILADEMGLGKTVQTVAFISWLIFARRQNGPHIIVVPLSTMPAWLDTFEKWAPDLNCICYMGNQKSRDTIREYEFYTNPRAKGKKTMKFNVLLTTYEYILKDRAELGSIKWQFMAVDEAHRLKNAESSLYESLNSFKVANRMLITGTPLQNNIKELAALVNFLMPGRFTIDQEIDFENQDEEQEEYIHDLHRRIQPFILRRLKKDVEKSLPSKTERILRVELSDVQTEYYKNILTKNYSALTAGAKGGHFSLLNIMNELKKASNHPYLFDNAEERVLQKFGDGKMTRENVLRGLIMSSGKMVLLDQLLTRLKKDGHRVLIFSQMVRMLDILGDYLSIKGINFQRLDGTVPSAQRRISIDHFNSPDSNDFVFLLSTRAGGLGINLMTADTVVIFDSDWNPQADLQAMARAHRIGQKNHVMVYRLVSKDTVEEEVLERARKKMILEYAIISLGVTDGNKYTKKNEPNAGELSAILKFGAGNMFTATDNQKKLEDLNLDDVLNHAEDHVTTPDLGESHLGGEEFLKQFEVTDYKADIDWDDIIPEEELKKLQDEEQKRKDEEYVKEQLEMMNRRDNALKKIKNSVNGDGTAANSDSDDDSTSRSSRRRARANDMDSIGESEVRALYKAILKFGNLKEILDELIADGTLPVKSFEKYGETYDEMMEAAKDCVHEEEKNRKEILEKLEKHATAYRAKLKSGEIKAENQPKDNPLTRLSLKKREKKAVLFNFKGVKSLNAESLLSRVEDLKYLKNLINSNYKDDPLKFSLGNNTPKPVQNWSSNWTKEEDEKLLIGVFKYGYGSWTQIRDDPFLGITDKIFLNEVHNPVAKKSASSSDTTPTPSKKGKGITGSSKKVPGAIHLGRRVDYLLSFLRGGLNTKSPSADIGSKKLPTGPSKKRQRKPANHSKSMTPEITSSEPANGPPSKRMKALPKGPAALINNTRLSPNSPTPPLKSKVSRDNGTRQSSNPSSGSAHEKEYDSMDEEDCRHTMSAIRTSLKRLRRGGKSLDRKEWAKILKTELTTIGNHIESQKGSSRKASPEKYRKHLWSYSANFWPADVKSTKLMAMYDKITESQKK

For some assays here: Measured potencies and affinities stand elsewhere.

Chain of Protein translocase subunit SecA (Escherichia coli (strain K12)) (P10408 whole entry): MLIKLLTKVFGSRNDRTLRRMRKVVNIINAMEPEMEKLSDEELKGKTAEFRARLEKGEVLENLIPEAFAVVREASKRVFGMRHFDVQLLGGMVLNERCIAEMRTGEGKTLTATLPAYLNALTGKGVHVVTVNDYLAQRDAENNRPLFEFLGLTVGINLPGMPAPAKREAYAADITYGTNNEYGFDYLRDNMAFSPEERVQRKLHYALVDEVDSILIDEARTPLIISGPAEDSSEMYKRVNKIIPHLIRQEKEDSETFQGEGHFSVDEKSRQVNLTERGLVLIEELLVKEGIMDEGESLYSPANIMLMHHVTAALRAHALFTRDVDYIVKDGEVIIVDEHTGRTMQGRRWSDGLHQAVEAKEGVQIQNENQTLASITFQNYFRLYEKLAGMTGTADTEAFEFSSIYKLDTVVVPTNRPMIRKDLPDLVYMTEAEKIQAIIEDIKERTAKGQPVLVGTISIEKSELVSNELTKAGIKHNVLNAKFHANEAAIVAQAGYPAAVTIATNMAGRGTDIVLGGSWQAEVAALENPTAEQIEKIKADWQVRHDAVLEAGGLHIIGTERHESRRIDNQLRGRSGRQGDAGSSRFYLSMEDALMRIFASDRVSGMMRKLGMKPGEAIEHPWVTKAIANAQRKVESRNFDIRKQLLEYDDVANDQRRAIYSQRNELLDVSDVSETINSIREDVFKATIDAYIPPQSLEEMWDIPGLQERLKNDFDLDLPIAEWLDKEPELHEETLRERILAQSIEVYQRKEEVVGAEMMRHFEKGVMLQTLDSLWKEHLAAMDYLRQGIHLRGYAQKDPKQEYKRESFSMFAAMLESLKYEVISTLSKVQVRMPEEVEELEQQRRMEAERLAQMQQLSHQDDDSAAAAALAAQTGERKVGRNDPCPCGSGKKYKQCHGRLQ

With `COc1ccc(CCC(=O)N2CCCC2Cn2cc(C)cn2)cc1F` (stereo not given), the Percent Effect in [1] was -2.77%; in [2], 0%; in [3], 9.15%; in assay [4], 2.46%; in assay [5] it was 1.27%; in assay [6], 4%. Also, the Percent Effect is -2.67% in assay [7]; -9.57% in [8]; 1.91% in assay [9]; 2.35% in assay [10]; -12.9% in [11].
As to `CC(=O)N1CCCC1c1ccc(C(=O)N2CCOCC2)s1` (stereo not given), the Percent Effect is -6.72% in assay [1]; -2.7% in [2]; 2.48% in assay [3]; -7.62% in [4]; -4.2% in [5]; -2.23% in [6]. Besides, the Percent Effect is -0.601% in assay [7]; 26.2% in assay [8]; -2.15% in assay [9]; -3.7% in [10]; 4.51% in [11].
`O=C(CN(Cc1cccnc1)CC1CCCO1)Nc1ccc(F)cc1` (stereo not given): the Percent Effect is -3.61% in assay [1]; 2.74% in assay [2]; 1.19% in [3]; 0.415% in [4]; -2.35% in assay [5]; -1.82% in assay [6]. Besides, the Percent Effect in assay [7] was 10.3%; in assay [8], 5.96%; in assay [9] it was 0%; in assay [10], 0%; in [11], 0.815%.
Regarding `Cc1cnn(CC(C)NCc2csc(-c3cnn(C)c3)n2)c1` (stereo not given), the Percent Effect in assay [1] is -0.0815%; in assay [2], 19%; in assay [3] it was -6.28%; in assay [4] it was -4.12%; in assay [5] it was -4.41%; in assay [6] it was 0.645%. The Percent Effect is 20.6% in assay [7]; 14% in assay [8]; 7.29% in [9]; -10.1% in assay [10]; -26.4% in [11].
As for `CO[C@H]1CCN(c2ncccn2)[C@H]1Cc1ccccc1`, the Percent Effect in [1] is 1.4%; in assay [2] it was 2.6%; in assay [3] it was -1.1%; in assay [4], 7.23%; in [5], -3.25%; in assay [6], -13.8%. For the same molecule, the Percent Effect is 16% in [7]; 13.8% in [8]; 5.38% in assay [9]; 8.64% in assay [10]; -1.72% in assay [11].
For the molecule `O=C(CCCc1nnc(-c2ccccc2)o1)N1CCN(CCO)CC1`, the Percent Effect in assay [1] is 0.944%; in [2], 5.06%; in assay [3] it was -13.1%; in assay [4], 8.28%; in [5], -2.36%; in [6], 5.7%. In addition, the Percent Effect was 12.2% in assay [7]; 0.191% in assay [8]; 2.46% in assay [9]; 8.86% in assay [10]; -6.47% in assay [11].
Take `CN(C)C(C(=O)N1CCCC1)c1ccccc1F` (stereo not given): the Percent Effect in assay [1] was -2.84%; in [2], 1.39%; in [3], 3.5%; in [4] it was -3.25%; in [5], -5.54%; in [6] it was 5.3%. In addition, the Percent Effect in [7] is 4.74%; in assay [8] it was -1.68%; in assay [9], 3.16%; in [10] it was 2.56%; in [11], -0.0422%.
Regarding `CN(C)C(=O)N1CCc2c(CNc3ncccn3)cncc2C1`, the Percent Effect in assay [1] was -2.85%; in assay [2], 0%; in assay [3], -1%; in [4] it was 7.13%; in assay [5], 1.35%; in assay [6], -23.8%. For the same molecule, the Percent Effect in [7] was 1.88%; in assay [8], -4.02%; in assay [9], 6.25%; in [10] it was 7.5%; in assay [11], -2.6%.
Regarding `Cc1cccc(C2(NC(=O)CCN3C(=O)CCC3=O)CCCC2)c1`, the Percent Effect in assay [1] was -5.83%; in [2] it was 12.7%; in [3], -1.51%; in assay [4] it was 8.26%; in assay [5] it was 0.85%; in [6] it was -2.28%. Further, the Percent Effect was 4.83% in assay [7]; 0.0333% in [8]; 5.42% in assay [9]; 11.4% in assay [10]; -4.64% in assay [11].
Consider `CCOCC1CN(C)Cc2cnn(CC3CCCC3)c21` (stereo not given), for which the Percent Effect in assay [1] amounted to 0.927%; in assay [2], 5.48%; in assay [3], 0.312%; in assay [4], 7.92%; in assay [5], 7.14%; in assay [6] it was 2%. Besides, the Percent Effect is 9.68% in [7]; -29.3% in assay [8]; 7.29% in [9]; 11.1% in [10]; -3.7% in assay [11].

(Values after ChEMBL document CHEMBL3988442, “University of Dundee, Small-Polar-MMV Screening Library” (2021).)
